From PubChem BioAssay AID1671194 (National Center for Advancing Translational Sciences (NCATS), 2021)
Out of some 140,000 compounds screened, about 240 (0.17%) were called active. Another 9% or so got no clear call; they are omitted. The sample holds actives, similar compounds and a random draw of the others, so the mix is not that of the screen. Values without a mark were called inactive. Calls follow the shape of the dose curve; as a rule, active = well fitted inhibition curve with a large enough effect; inconclusive = small, poorly fitted or top-dose-only effect; inactive = no such curve, though single readings can be large or run the other way.

Test: Primary qHTS assay for inhibitors of alpha-synuclein gene (SNCA) expression; also: nearly all actives have a fitted effect of over 45% in size
Details: HEK-293 SNCA-luciferase knock-in, luminescence, 24 h; series mostly up to 57.2 µM; activity change, negative = inhibition: at the top concentration
Excerpt: Assay Submitter (PI): Daniel R. Scoles Ph.D.
Department of Neurology, University of Utah, Salt Lake City, Utah
Accumulation of alpha-synuclein is a main underlying pathological feature of Parkinson's disease (PD) and alpha-synucleinopathies, for which lowering expression of the alpha-synuclein gene (SNCA) is a potential therapeutic avenue. Using a cell-based luciferase reporter of SNCA expression we performed a quantitative high throughput screen (qHTS) of 155,885 compounds in dose response. The screening assay was generated using genome editing to insert the luciferase gene downstream and in frame of the SNCA gene in HEK-293 cells (1). A viability counterscreen using GF-AFC was used to eliminate cytotoxic and false positive compounds. After in silico analysis (clustering, removal of frequent hitter nuisance chemotypes), inhibitor compounds from the primary screen were selected for follow up and re-tested at 11-doses in the SNCA-luc cells (luciferase and GF-AFC confirmation), and in CMV-luc expressing cell line to flag general transcriptional repressors.
Described herein are the results of the primary screen for SNCA inhibitors; decrease in luciferase signal (inhibition of the SNCA gene expression) is the desired output for this assay.
1. Dansithong, W., Paul, S., Scoles, D. R., Pulst, S. M., and Huynh, D. P. (2015) Generation of SNCA Cell Models Using Zinc Finger Nuclease (ZFN) Technology for Efficient High-Throughput Drug Screening. PLoS ONE 10, e0136930.
SEQUENCE No. (e.g., 1, 2, 3, etc.); […] (e.g., Cells, Incubation, Reagent, etc.); VALUE; DESCRIPTION
1; Cells; 4 uL; Dispense 1500 HEK-293-SNCA-luc cells/well into Greiner 1536-well white / solid bottom tissue culture treated plate. The plate was covered with metal lids with gas-exchange holes.
2; Incubate; 24 hours; Incubate at 37C, 5% CO2, 95% RH.
3; Compounds; 23 nL; Compounds and controls were transferred via a Kalypsys Pin Tool (Wako USA) equipped with a 1536-slotted pin array. The plate was covered with metal lids with gas-exchange holes.
4; Incubate; 24 hours; Incubate at 37C, 5% CO2, 95% RH.
5; Dispense; 1 uL; Dispense Gly-Phe-7-amino-4-trifluoromethylcoumarin (GF-AFC, prepared at 125 uM in PBS) was added. The plate was covered with metal lids with gas-exchange holes.
6; Incubate; 30 min; Incubate at 37C, 5% CO2.
7; Detector; Fluorescence; Measure fluorescence with ViewLux microplate reader (PerkinElmer) equipped with 405/10 excitation and 540/25 emission filters.
8; Dispense; 3 uL; Dispense ONE-Glo ([…]) lucifase detection reagent was added to each well. Plates were covered with metal lids with gas-exchange holes.
9; Incubate; 15 min; Incubate at room temperature.
10; Detector; Luminescence; Measure luminescence with ViewLux microplate reader (PerkinElmer) equipped with clear filters.
NOTES (numbers refer to sequence above)
1; HEK-293-SNCA-luc were cultured and suspended in phenol-red free DMEM (4.5 g/L glucose, 25 mM HEPES, cat #21063 (Thermo)).
3; Compounds were added to the assay plate in an 11-point intra plate dose response, 1:3 titration in DMSO with a final concentration range of […]. Vehicle-only plates, with DMSO being pin-transferred to every well, were inserted at the beginning of screening runs to confirm expected assay performance. Activity was normalized to wells containing medium only (-100% activity, full inhibition) and SNCA-luc cells treated with DMSO vehicle control (0% activity), contained on the same plate as test samples.
10; Signals were analyzed, and dose-response curves were fit using the Hill equation. Compounds in curve classes -1.1, -1.2, -2.1, -2.2 in the SNCA-luc assay were considered active. Compounds were eliminated from further consideration if also active (curve class -1.1, -1.2, -1.3, -1.4, -2.1, -2.2, -2.3, -2.4) in the GF-AFC cytotoxicity assay.
Potency is read from the fitted curve at half-maximal effect.

| SMILES | activity change, negative = inhibition | Potency |
| --- | --- | --- |
| COc1cccc([S+](=O)([O-])N2CCC3(CC(c4cccnc4)=NO3)C2)c1 (stereo not drawn) | 8.12% |  |
| O=C(c1ccccc1C1CCNC1)N1CCN(C/C=C/c2ccccc2)CC1 (stereo not drawn) | -3.29% |  |
| O=C1NC(=NC2CCCC2)C2(CCCN(Cc3ccsc3)C2)N1c1cc(F)cc(F)c1 (stereo not drawn) | -4.31% |  |
| CCn1ccc(C(=O)N2CCC(C3CCN(C(C)=O)CC3)C2)n1 (stereo not drawn) | 4.71% |  |
| COc1ccccc1NC(=O)Cn1c(-c2ccc(F)cc2)nc(C)c(CCO)c1=O | 27.5% |  |
| COc1ccccc1-c1[nH]nc2ncc(-c3cccc(CO)c3)nc12 | 40% [at 87.6 µM] |  |
| Cc1ccc(C(=O)N2CCC(N3CC4CC(C3)[C@H]3CCCC(=O)N3C4)CC2)s1 (stereo partly drawn) | -10.4% |  |
| COCc1nc(C2CC(N)C2)cc(N2CCC(c3[nH]ncc3C)CC2)n1 (stereo not drawn) |  | inactive |
| COc1ccc(Cc2nnc3ccc(C(=O)NCCc4ccc(F)cc4)cn23)cc1 | 15% |  |
| O=C(Nc1ccc([C@H]2OCC(=O)N(Cc3ccc(F)cc3)[C@@H]2CO)cc1)c1cccnc1 | -11% |  |
| Cc1nnc(-c2cc(-c3ccccc3)ccn2)n1CCc1ccccc1 | 32.3% [at 87.6 µM] |  |
| Cc1cccc(-n2ccnc2SCC(=O)Nc2cccc3ccccc23)c1C |  | 20 µM (active) |
| CCOc1ccc(N(Cc2ccccc2)C(=O)c2nc(S(C)(=O)=O)ncc2Cl)cc1 |  | 6.31 µM (active) |
| c1ccc(CNC[C@H]2Cn3cc(-c4ccccc4)nc3CO2)cc1 | 84.9% [at 87.6 µM] |  |
| Cc1nc(N2CCC(NCCNc3ccncc3C)CC2)c2ccsc2n1 | -2.65% |  |
| O=C1NCCCCCCN(Cc2ccncc2)[C@@H]2CN(CC3CC3)CC[C@@H]12 | -21.1% |  |
| O=C(O)COc1ccc(-c2nccc3c2C(=O)N(Cc2ccccc2)CC(COc2cccc(C(F)(F)F)c2)O3)cc1 (stereo not drawn) | 0.232% |  |
| CC(C)NC(=O)C1(CCO)CCN(c2ncccn2)C1 (stereo not drawn) | 28.1% |  |
| O=C(NCC1Cn2cccc2CN1Cc1ccccc1)c1ccco1 (stereo not drawn) | 43.1% |  |
| O=C(c1n[nH]c2c1CCCC2)N1CCC2(CC1)NC(=O)N(c1ccc(F)cc1)N2 | 0.129% |  |
| Cc1ccc(S(=O)(=O)N2CCC3(CC2)C(=O)N(CC(=O)NC(C)C)CN3c2ccccc2)cc1 | -12.8% |  |
| COc1ccc(-c2cc3nc4c(c(=O)n3[nH]2)CCN(C(=O)c2ccccc2C)C4)cc1 | -10.8% |  |
| Cc1cn2nc(C(=O)Nc3ccc(F)cc3C)cc2c(N(C)Cc2ccccc2)n1 | 15.7% |  |
| CCc1cccc2c(C(CC(=O)NC(C)CC)c3cccc(OC)c3)c[nH]c12 (stereo not drawn) | -2.41% |  |

| SMILES | activity change, negative = inhibition | Potency |
| --- | --- | --- |
| COc1ccc(-c2ccnc(N[C@H]3CO[C@H]4[C@@H]3OC[C@H]4OC(=O)Nc3cccc4ccccc34)n2)cc1 | 5.69% |  |
| Cc1ccc2c(C(=O)N3CCCC(C#N)C3)cc(-c3cnn(C(C)C)c3)nc2c1 (stereo not drawn) | 3.68% |  |
| CN(C)c1ccc(CN[C@H]2[C@H](O)[C@@H](N3CCC(Cc4ccccc4)CC3)[C@@H]3OC[C@H]2O3)cc1 | -9.07% |  |
| CCCNC(=O)C1CCC(Cn2c(=O)c3sccc3n(Cc3ccccc3F)c2=O)CC1 (stereo not drawn) | -3.61% |  |
| Cc1ccccc1NC(=O)c1cc2cn(C(C)C)cc2s1 | 2.8% |  |
| CC1(c2cccnc2)N(CCOc2ccccc2)C(=O)OC12CCN(C(=O)c1cccc(Cl)c1)CC2 (stereo not drawn) | 1.76% |  |
| C=CCN(C)C(=O)[C@@H](C)C1CC[C@@]2(C)Cc3sc(NS(=O)(=O)c4ccc(Cl)cc4)nc3[C@@H](C)[C@@H]2[C@H]1O (stereo partly drawn) | -14.1% |  |
| O=C(NCc1ccc(F)cc1)c1nc(-c2ccccc2)c2ccccn12 | -74.1% |  |
| O=C(C1CCCN(Cc2cccc(-c3ccc(F)cc3F)c2)C1)N1CCN(Cc2ccccc2)CC1 (stereo not drawn) | -16.7% |  |
| Cc1ccc(CNC(=O)c2ccc3c(c2)CN(Cc2cccnc2Cl)CCO3)cc1 | 9.94% |  |
| CCOc1ccc(NC(=O)CSc2ncnc3c2sc2ccccc23)cc1 | 15.5% |  |
| CN1C(=O)[C@@H]2C[C@@H](O)CN2C2(CN(Cc3ccoc3)C2)C1=O | 20.6% [at 87.6 µM] |  |
| Cc1cccc(-c2nc3ccc(C(=O)N4CCCCC4)cc3o2)n1 |  | 7.94 µM (active) |
| COc1ccc(-c2ncc3c(n2)OCCN(CC2CC2)C3=O)cc1 | -22.4% [at 87.6 µM] |  |
| CCOc1cccc(CNC(=O)CC2CCCCN(Cc3ccccc3)C2=O)c1 (stereo not drawn) | -19.5% |  |
| COc1ccc(CC(=O)NC2CCN(c3cc(-c4ccccc4)[nH]n3)CC2)cc1 | 0.566% |  |
| O=C(C1CCC(Cn2c(=O)c3sccc3n(Cc3ccccc3F)c2=O)CC1)N1CCCCC1 (stereo not drawn) |  | 25.1 µM (active) |
| O=c1c2nc(-c3ccccc3)ccc2ncn1Cc1ccccc1 | 126% [at 87.6 µM] |  |
| COc1ccc(OC)c(CN2CCC3(CC2)COCCN3C(=O)OCc2ccccc2)c1 | -4.88% |  |
| CCN(CC)C(=O)CSc1nc2ccsc2c(=O)n1Cc1ccccc1Cl | -0.0876% |  |
| Cc1cccc(C(=O)N2CCC3(CC2)CC(CC(=O)NCc2ccncc2)CCO3)c1 (stereo not drawn) | -5.21% |  |
| O=C(Cc1ccccn1)N1CCCC(C(=O)N2CCC(c3nc4ncccc4[nH]3)CC2)C1 (stereo not drawn) | -25.7% |  |
| O=C1Nc2ccccc2C2(CCN(S(=O)(=O)c3cccc(C(F)(F)F)c3)C2)O1 (stereo not drawn) | -6.5% |  |
| CC(=O)N1CCN(C(=O)c2ccc3nc(-c4ccncc4)oc3c2)CC1 | 25.2% |  |
